Screening results from PubChem.
MITF primary = inhibitors of human MITF; O75030; AlphaScreen MITF homodimerization, bead proximity signal; inhibition, % at 2.6 µM; 0.91% of 650,000 active; AID 1259374; in the data active = inhibition above about 50%;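 also: 0% = vehicle wells with protein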
TEAD-YAP block = TEAD-YAP interaction inhibition; HEK-TIYL cells, TEAD-Gal4/YAP UAS-luciferase luminescence; 1.4% of 640,000 active; inhibition, % at 9.12 µM; in the data active = inhibition above about 32%;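 also: 0% = median of test compound wells and 100% = reference inhibitor wells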
GPR151 activ = activators of human GPR151; Q8TDV0; PathHunter beta-arrestin GPR151 cells, luminescence; activation, % at 11.2 µM; 1% of 650,000 active; AID 1508602; in the data active = activation above about 4.9%;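 also: 0% = median of compound wells and 100% = cells with positive control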
FBW7 activator = activators of human E3 ligase FBW7; AlphaScreen FBW7–phospho-cyclin E peptide binding, activator screen; normalized activity (activation), % at 26.1 µM; 0.13% of 650,000 active; AID 1259310; in the data active = normalized activity above about 1.9%;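 also: purified mutant Fbw7 with reduced substrate affinity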
Target sequence (Q969H0 whole entry, looked up): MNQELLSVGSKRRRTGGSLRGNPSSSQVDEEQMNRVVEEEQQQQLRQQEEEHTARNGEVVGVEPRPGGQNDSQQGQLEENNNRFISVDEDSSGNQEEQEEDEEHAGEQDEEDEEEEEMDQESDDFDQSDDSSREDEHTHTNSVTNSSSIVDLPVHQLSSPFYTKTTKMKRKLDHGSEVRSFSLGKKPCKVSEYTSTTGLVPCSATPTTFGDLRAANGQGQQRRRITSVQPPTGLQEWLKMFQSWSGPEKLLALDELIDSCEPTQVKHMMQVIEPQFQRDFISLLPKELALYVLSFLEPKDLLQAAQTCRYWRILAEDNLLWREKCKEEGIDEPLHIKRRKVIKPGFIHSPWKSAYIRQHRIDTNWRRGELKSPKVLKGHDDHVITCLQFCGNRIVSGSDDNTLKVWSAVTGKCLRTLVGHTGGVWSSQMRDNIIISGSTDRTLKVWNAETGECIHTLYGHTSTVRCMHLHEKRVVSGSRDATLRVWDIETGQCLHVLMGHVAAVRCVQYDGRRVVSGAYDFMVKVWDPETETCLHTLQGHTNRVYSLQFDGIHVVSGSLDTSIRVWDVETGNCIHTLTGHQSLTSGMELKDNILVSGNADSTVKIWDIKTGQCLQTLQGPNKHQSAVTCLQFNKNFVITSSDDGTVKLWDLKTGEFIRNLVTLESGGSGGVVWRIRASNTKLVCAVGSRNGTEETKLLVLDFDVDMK
* marks the source's active call; other numbers are inactive results. A selection: hits, their analogues and other compounds. The true share with any hit is near 3.5%.

SMILES | MITF primary | TEAD-YAP block | GPR151 activ | FBW7 activator
Cn1c(=O)cc(N2CCN(c3cccc(Cl)c3)CC2)[nH]c1=O | -5.1 | 37.8* | -0.6 | -0.1
COc1cc(Nc2cccc(C(=O)NCCN(C(C)C)C(C)C)n2)cc(OC)c1OC | 13.5 | -1.2 | 1.5 | 0.0
Oc1c(C(Nc2nccs2)c2ccccc2)ccc2cccnc12 (stereo not drawn) | 23.7 | 69.7* | 0.5 | -1.1
CCOC(=O)Nc1nnc(-c2cccc([N+](=O)[O-])c2)s1 | 1.9 | -4.3 | 2.5 | -0.2
CCc1ccc(C(=O)Nc2ccc(C(=O)O)cc2)cc1 | 9.5 | 57.9* | -0.3 | 0.1
O=C(COc1ccc(Cl)cc1Cl)Nc1cccc(O)c1 | 15.0 | 71.5* | -0.7 | 0.1
CC(C)(C)P(=NC(=S)NNCCO)(N1CCCCCC1)N1CCCCCC1 | -6.4 | 78.3* | 2.0 | -0.2
Cc1cccc(NC(=O)CC(NCCO)C(=O)O)c1 (stereo not drawn) | -9.5 | -6.3 | 0.7 | 0.2
CCCCc1ccc(-n2nnnc2SCC(=O)Nc2sccc2C(N)=O)cc1 | -1.7 | 37.0* | 0.1 | -0.1
CC1C(O)=C(c2nc3ccccc3[nH]2)c2nc(=O)c3ccccc3n21 (stereo not drawn) | 17.1 | 54.1* | -0.9 | -0.8
O=C(CSc1nnc(COc2ccccc2)n1-c1ccccc1)N1CCN(c2nc3ccccc3s2)CC1 | 14.5 | 8.5 | 1.0 | 0.2
COc1cc(CN2CCCCCC2)cc(OC)c1 | -2.5 | -2.1 | 0.2 | -0.1
CC(C)n1c(Nc2ccccn2)nc2c(Nc3ccc(Oc4ccccc4)cc3)ncnc21 | 1.2 | 56.1* | 0.7 | 0.1
C=CCC1S/C(=N\N=C\c2cccc([N+](=O)[O-])c2)NC1=O (stereo not drawn) | 8.5 | 4.8 | -0.1 | 2.3*
Cc1ccc(C2=Nn3c(nnc3-c3ccccc3)SC2)cc1 | -2.6 | 59.7* | -1.2 | -0.2
CCSc1nc2sccn2c(=O)c1C(=O)NCc1ncc(C(F)(F)F)cc1Cl | 19.8 | 11.0 | -0.4 | 0.0
CC(=O)Nc1cccc(NC(=O)COc2ccc(Oc3ccccc3)cc2)c1 | 20.2 | -1.1 | 1.0 | 0.4
Cc1ccn(S(=O)(=O)c2ccc(C)c(N3CCCC3=O)c2C)n1 | 10.9 | 7.9 | 0.6 | 2.0*
COC(=O)C1=C(C)N(Cc2cccnc2)C(=O)/C1=C\c1ccc(Cl)cc1 | 12.2 | 3.4 | 1.3 | 0.2
Cn1c2c(c(=O)n(C)c1=O)C(C(F)(F)F)(C(F)(F)F)N=C(c1ccc(Cl)cc1)N2 | -7.3 | 93.5* | 0.8 | 0.3
Cn1c(=O)oc2cc(S(=O)(=O)N3CCn4c3nc3ccccc34)ccc21 | 3.4 | -10.9 | 0.8 | -0.1
COc1ccc(O)c(/C=N/NC(=O)c2cccc(Br)c2)c1 | 14.7 | 57.9* | -0.5 | -0.1
COc1ccc(C2C(C(=O)N(C)Cc3ccccc3)c3cc(OC)c(OC)cc3C(=O)N2C)cc1OC (stereo not drawn) | 10.0 | 4.7 | -0.1 | 0.8
CC1=C(c2ccc(C)cc2)S(=O)(=O)N=C1Nc1ccc(C)cc1 | -7.1 | -75.6 | 0.3 | 0.0
CCOc1ccc(Br)cc1C(=O)N/N=C/c1cccs1 | 21.7 | 54.9* | -1.5 | 0.2
SMILES | MITF primary | TEAD-YAP block | GPR151 activ | FBW7 activator
C=CCNC(=O)c1cc2cc([N+](=O)[O-])ccc2oc1=O | -17.3 | -3.5 | 2.8 | -0.1
CC(C)(C)c1ccc(-c2noc(CCC(=O)NC3CCCC3)n2)cc1 | 8.0 | 64.0* | 0.7 | -0.1
Clc1cnc(Nc2ccc(-n3cnc(N4CCOCC4)n3)cc2)nc1-c1ccno1 | 3.6 | 9.1 | -0.7 | 0.6
Nc1cccc(-c2nc(NCCN3CCOCC3)c3ncn(-c4ccccc4)c3n2)c1 | -2.8 | 57.9* | -2.7 | -0.1
Cc1ccc(N(CCC(N)=O)C(=O)CCl)cc1 | -1.2 | 76.0* | -0.1 | -0.4
CC[n+]1ccc(/C=C2\C=Cc3ccccc3N2C)cc1 | 2.3 | 85.4* | 0.2 | -0.1
COc1ccc(/C=C2/C(=O)OCc3cc(OC)c(OC)cc32)cc1 | 6.3 | 45.4* | 0.9 | 0.2
COc1cc(C2CC(c3c(O)cc(C)oc3=O)=Nc3ccccc3S2)cc(OC)c1O (stereo not drawn) | 11.7 | 43.9* | 0.9 | -0.3
CCN1CCN(Cc2cc(Cl)c3cccnc3c2O)CC1 | 50.1 | 46.7* | 1.1 | -0.1
C=CCN(CC=C)S(=O)(=O)c1ccc(C(=O)Nc2sc3c(c2C(=O)OC)CCN(C(C)=O)C3)cc1 | 0.6 | 23.0 | -1.0 | 0.0
Cc1cc(O)c(Br)c(C)c1NS(=O)(=O)c1ccccc1 | 12.4 | 0.0 | -0.2 | -0.2
